According to PubChem BioAssay (NCI):
The panel holds about 79,000 compounds, 15% with a hit somewhere; the sample as a whole holds those more often. The source made the active and inactive calls. Cut-off read from the data, not from the text of the source: active = growth inhibition above about 70%; inactive = the rest.

Key:
[1] = NCI Yeast Anticancer Drug Screen. Data for the rad50 strain (AID 155);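 note: 0% = growth of vehicle-only cultures of the same strain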; conditions: S. cerevisiae rad50 strain growth inhibition; at 50.0 µM; active compounds read high
Summary of the method: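 Growth of the mutant yeast was measured after compound exposure and referenced to vehicle-treated cultures.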

[2] = NCI Yeast Anticancer Drug Screen. Data for the mec2-1 strain (AID 157); conditions: S. cerevisiae mec2-1 strain, at 50.0 µM, active compounds read high
Summary of the method: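 Growth inhibition is read against vehicle-treated controls after compound exposure of the mec2-1 yeast strain, which is defective in DNA damage repair or cell cycle control.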

[3] = NCI Yeast Anticancer Drug Screen. Data for the sgs1 mgt1 strain (AID 161);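 note: 0% = growth of cultures given vehicle only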; conditions: S. cerevisiae sgs1 mgt1 strain, at 50.0 µM, active compounds read high
Summary of the method: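 Growth of a repair-deficient yeast mutant was monitored after compound treatment and expressed as inhibition relative to vehicle-treated cultures.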

[4] = NCI Yeast Anticancer Drug Screen. Data for the cln2 rad14 strain (AID 165);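 note: 0% = growth equal to vehicle treated cultures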; conditions: S. cerevisiae cln2 rad14 strain, at 50.0 µM, active compounds read high
Summary of the method: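 Growth inhibition, relative to vehicle-treated controls, is the read-out. The test organism is a yeast strain with defined genetic alterations, cln2 rad14.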

[5] = NCI Yeast Anticancer Drug Screen. Data for the bub3 strain (AID 167); conditions: S. cerevisiae bub3 mutant strain, at 50.0 µM, active compounds read high
Summary of the method: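 Whole-cell yeast assay. The mutant strain was incubated with compounds, and growth inhibition was determined by comparison with vehicle-treated cells.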

[6] = NCI Yeast Anticancer Drug Screen. Data for the mlh1 rad18 strain (AID 175); conditions: S. cerevisiae mlh1 rad18 strain growth inhibition; at 50.0 µM; active compounds read high
Summary of the method: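 Cells of a genetically altered yeast strain, deficient in DNA damage repair, were treated with compound. Their growth was then compared with that of vehicle-treated cultures to give inhibition.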

Measured: growth inhibition

COc1ccccc1C(=O)N/N=C/c1ccc(O)cc1
inactive: [1] 0% | [2] 22.6% | [3] 15.3% | [4] -2.7% | [5] 16.6% | [6] 19.9%

COc1ccc(F)cc1N
inactive: [1] 2% | [2] -17.8% | [3] 5.15% | [4] -7.35% | [5] 11.8% | [6] -18.7%

O=C(NCc1ccccc1)c1ccc([N+](=O)[O-])cc1
inactive: [1] -7.2% | [2] 13.8% | [3] 10.3% | [4] -44.2% | [5] 22.8% | [6] 11.7%

O=C(Nc1nncs1)c1cccs1
inactive: [1] -13.8% | [2] -6.45% | [3] -5.6% | [4] 3.35% | [5] -11.2% | [6] -27.5%

CC(=O)OC1CCC2(C)C(=CC=C3C4CCC(=O)NC4(C)CCC32)C1 (stereo unspecified)
inactive: [1] 19.5% | [2] 0.25% | [3] 21.4% | [4] 11.1% | [5] -3.6% | [6] 2.35%

CNc1nc(N(C)C)nc(N(C)C)n1
inactive: [1] 25.2% | [2] 16.9% | [3] 15.6% | [4] 28.9% | [5] 26.8% | [6] 26.6%

CC(C(=O)c1ccc(Cl)cc1)[n+]1cc(Br)cc(Br)c1 (stereo unspecified)
inactive: [1] -22.6% | [2] -14.2% | [3] -9.3% | [4] -19.4% | [5] -21.4% | [6] -10.2%

O=C1NCC2Cc3ccccc3C(c3ccccc3)=C12 (stereo unspecified)
inactive: [1] -1.6% | [2] -1.1% | [3] 5.6% | [4] -6.15% | [5] -3.9% | [6] -4.25%

CCC(CO)NC(=O)/C=C/c1ccccc1Cl (stereo unspecified)
inactive: [1] 7% | [2] 14.4% | [3] 1.55% | [4] 2.3% | [5] -0.7% | [6] 10.5%

CN(C)C(=O)OCC1COc2ccccc2O1 (stereo unspecified)
inactive: [1] 15% | [2] -23.6% | [3] -23.1% | [4] -70.2% | [5] -11.1% | [6] -12.6%

CCCC1(c2ccccc2)OCC(CO)O1 (stereo unspecified)
inactive: [1] 15% | [2] 9.35% | [3] -17.4% | [4] 6.4% | [5] 4.1% | [6] 4.25%

Cc1c(C)c2c(c(C)c1Cl)CC2(Cl)Cl
inactive: [1] 3.6% | [2] 4% | [3] -9.15% | [4] -41.8% | [5] -5.55% | [6] -9.5%

O=C(O)CCC(=O)Nc1cc(C(F)(F)F)ccc1Cl
inactive: [1] 24.1% | [2] 13.7% | [3] 7.8% | [4] 25.1% | [5] 14.8% | [6] 7.5%

CCC(C)NC(=O)Nc1ccccc1 (stereo unspecified)
inactive: [1] 13.3% | [2] 8.95% | [3] -0.65% | [4] 3.9% | [5] -2.45% | [6] 6.35%

Cc1ccc(CC(=O)C(=O)O)c([N+](=O)[O-])c1
inactive: [1] -9.7% | [2] 38.1% | [3] 4.5% | [4] -23.6% | [5] -17.9% | [6] 8.2%

COc1cc(/C=C/C(=O)c2sc(-n3nc(-c4ccccc4)cc3-c3ccccc3)nc2C)ccc1O
inactive: [1] 6% | [2] -13.6% | [3] -34.4% | [4] 4.9% | [5] 26.4% | [6] -10%

CCOC(=O)c1c(C)nc(C)c(C(=O)OCC)c1-c1ccnc2ccccc12
inactive: [1] 0.9% | [2] -15.9% | [3] 17.4% | [4] -13% | [5] -3.95% | [6] 5.1%

O=[N+]([O-])c1ccc(N/N=C(/c2ccc(Cl)cc2)c2ccccc2Cl)c([N+](=O)[O-])c1
inactive: [1] -15.8% | [2] 1.2% | [3] -6.25% | [4] -16.8% | [5] 3.35% | [6] 21.4%

O=C(O)C[C@H]1CCCCC12CCOC2=O (stereo partly specified)
inactive: [1] 10.8% | [2] 6.7% | [3] -0.7% | [4] -18.6% | [5] 22% | [6] 9.85%

CCCCCCCCCCCC(=O)N/N=C(\C)c1cccc2ccccc12
active: [1] 86.8% | [2] 84.2% | [3] 94% | [6] 84.2%
inactive: [4] 59.8% | [5] 43.8%

C/C=C(\CC)C(C#N)(CC)C(=O)OCC (stereo unspecified)
inactive: [1] 20.9% | [2] -18.4% | [3] -7.5% | [4] -6.25% | [5] -30.3% | [6] -24.8%

Cn1cnc([N+](=O)[O-])c1Sc1n[nH]c(-c2ccc(Cl)cc2)n1
inactive: [1] -11.6% | [2] 1.7% | [3] -7.75% | [4] 21.4% | [5] 17.1% | [6] -6.05%

CN1CCC(n2[nH]c(-c3ccccc3)c(Cc3ccccc3)c2=O)CC1
inactive: [1] 3.3% | [2] -40.6% | [3] -13.3% | [4] 10.6% | [5] -15.1% | [6] 5.7%

CCC1C(C#N)(C#N)C1(C#N)C#N
inactive: [1] -4.7% | [2] 21.8% | [3] 7.45% | [4] 0.35% | [5] 1.45% | [6] 12.2%

CCN(/C=C/C=C(C#N)C#N)CC
inactive: [1] 6.05% | [2] -5.3% | [3] -9.05% | [4] -15.8% | [5] 6.35% | [6] -12.7%

FC(F)(F)c1cc(Cl)c2ccc3ccccc3c2n1
inactive: [1] 8.65% | [2] 5.3% | [3] 1.9% | [4] -62.4% | [5] 3.65% | [6] -12.8%

COc1nc(NC2OCC(OC(C)=O)C(OC(C)=O)C2OC(C)=O)c(N=C(C)C(C)=O)c(=O)n1C (stereo unspecified)
inactive: [1] 30.4% | [2] 21.6% | [3] 13.4% | [4] 17.7% | [5] -1.35% | [6] 8.4%

CC(CC(C)(C)C)C(=O)O (stereo unspecified)
inactive: [1] -4.05% | [2] -5.75% | [3] 2.55% | [4] 1.2% | [5] 6.85% | [6] 7.25%

COC(=O)C1=C2C3(O)CC4CC5C3CCC(C)N5C24C2CCC(O)C(OC)C2C1OC(=O)c1ccccc1 (stereo unspecified)
inactive: [1] -34.6% | [2] -38.3% | [3] -20.9% | [4] -1.85% | [5] -30.4% | [6] 4.35%

COc1cccc(C=NC23CC4CC(CC(C4)C2)C3)c1
inactive: [1] -22.2% | [2] -3.15% | [3] 3.65% | [4] -0.9% | [5] 6.85% | [6] -6.8%

OCC1OC(n2cnc3c(Cl)nc(Nc4ccc(Cl)c(Cl)c4)nc32)CC1O (stereo unspecified)
inactive: [1] 7.45% | [2] -0.2% | [3] -12.9% | [4] -0.4% | [5] -16.9% | [6] 66%

O=C(CCl)NCCCCCNC(=O)CCl
inactive: [1] -11.7% | [2] 2.85% | [3] -6.85% | [4] -31.7% | [5] 15.2% | [6] 17.6%

COCCOCCOCCC(=O)NC1CC2CCC1(C)C2(C)C (stereo unspecified)
inactive: [1] -10.5% | [2] -1.85% | [3] 8.2% | [4] -16.7% | [5] 23.7% | [6] 15.4%

C[N+](C)(CCCN1C(=O)c2cccc3c(Br)ccc(c23)C1=O)Cc1ccc(Cl)c(Cl)c1
active: [1] 97.8% | [2] 98% | [3] 98.3% | [4] 95.8% | [5] 95.7% | [6] 98%

CCOC(=O)c1cc2ccccc2nc1N
inactive: [1] 0% | [2] 3.45% | [3] -7.15% | [4] -21.5% | [5] -17.1% | [6] 1.1%

NCCCCCCNCc1cccc2ccccc12
inactive: [1] -9.85% | [2] -13.1% | [3] -9.7% | [4] 6.05% | [5] -10.3% | [6] -31.4%

C=CCN1CC2CON(C(=O)C(OC)(c3ccccc3)C(F)(F)F)C2C1C(C)C (stereo unspecified)
inactive: [1] 2.05% | [2] -17.7% | [3] 9.15% | [4] 18.2% | [5] 24.2% | [6] -5.85%

O=P(c1ccccc1)(c1ccccc1)C(O)c1ccc(F)cc1 (stereo unspecified)
inactive: [1] -11.6% | [2] -14.7% | [3] 7.4% | [4] 2.1% | [5] 1.4% | [6] -7.25%

OC1CSCCSCCCSCCSC1
inactive: [1] 34.1% | [2] 22.4% | [3] 44.5% | [4] 15.5% | [5] 35.1% | [6] 40.4%

Cc1cccc(NCc2ccccc2)c1
inactive: [1] 32.5% | [2] 5.95% | [3] 19.4% | [4] -22.1% | [5] 29.6% | [6] 24.9%

Cc1cccc(C(C)C)c1NC(=O)C(=O)CC(=O)c1c(C)n([O-])c2ccccc2[n+]1=O
inactive: [1] -7.2% | [2] 9.45% | [3] -10% | [4] 12.2% | [5] -13.1% | [6] -16.2%
